Assay results published in PubChem BioAssay AID1159580 (chemical genetic matrix, 2015).
Out of some 5,500 compounds screened, about 2,000 (36%) were called active. About 18% were inconclusive and are not listed. Some of the results follow. Unmarked numbers belong to inactive results. Rule as the data show it: active = normalized growth mostly below about 0.91 (no sharp cut-off); inconclusive = no clear call, values can overlap the other calls; inactive = mostly above about 0.92.

Test: chemical genetic growth profiling, strain panel (AID 1159580);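 also: tested at 20 µM; growth read once vehicle control cultures reached saturation at 30 °C; 1 = growth at the plate median or of vehicle wells; lower values mean less growth of the strain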
Settings: S. cerevisiae deletion strains, growth OD
[1] = locus YHR030C, strain SLT2, stronger effect = lower value

## CCOC(=O)c1cc(CC)sc1NC(=O)c1ccc([N+](=O)[O-])o1
Locus YBL105C, strain PKC1, stronger effect = lower value
  normalized growth: 0.959
Locus YBR135W, strain CKS1, stronger effect = lower value
  normalized growth: 0.992
Locus YBR136W, strain MEC1, stronger effect = lower value
  normalized growth: 0.999
Locus YBR160W, strain CDC28, stronger effect = lower value
  normalized growth: 1
Locus YDL017W, strain CDC7, stronger effect = lower value
  normalized growth: 1
Locus YDL028C, strain MPS1, stronger effect = lower value
  normalized growth: 0.988
Locus YDL108W, strain KIN28, stronger effect = lower value
  normalized growth: 0.998
Locus YDL132W, strain cdc53, stronger effect = lower value
  normalized growth: 0.996
Locus YDL214C, strain PRR2, stronger effect = lower value
  normalized growth: 0.226 (active)
Locus YDR052C, strain DBF4, stronger effect = lower value
  normalized growth: 1
Locus YDR054C, strain cdc34, stronger effect = lower value
  normalized growth: 0.985
Locus YDR226W, strain ADK1, stronger effect = lower value
  normalized growth: 0.985
Locus YDR477W, strain SNF1, stronger effect = lower value
  normalized growth: 0.327 (active)
Locus YER123W, strain YCK3, stronger effect = lower value
  normalized growth: 0.34 (active)
Locus YER133W, strain GLC7, stronger effect = lower value
  normalized growth: 0.347 (active)
Locus YFL009W, strain cdc4, stronger effect = lower value
  normalized growth: 0.985
Locus YFL029C, strain CAK1, stronger effect = lower value
  normalized growth: 0.929
Locus YFR003C, strain YPI1, stronger effect = lower value
  normalized growth: 1
Locus YFR019W, strain FAB1, stronger effect = lower value
  normalized growth: 0.3 (active)
Locus YFR028C, strain CDC14, stronger effect = lower value
  normalized growth: 0.991
Locus YGR040W, strain KSS1, stronger effect = lower value
  normalized growth: 0.43 (active)
Locus YGR052W, strain FMP48, stronger effect = lower value
  normalized growth: 0.205 (active)
Locus YGR092W, strain DBF2, stronger effect = lower value
  normalized growth: 0.505
[1]
  normalized growth: 0.281 (active)
Locus YHR079C, strain IRE1, stronger effect = lower value
  normalized growth: 0.727
Locus YHR082C, strain KSP1, stronger effect = lower value
  normalized growth: 0.202 (active)
Locus YHR205W, strain SCH9, stronger effect = lower value
  normalized growth: 0.153 (active)
Locus YIL147C, strain SLN1, stronger effect = lower value
  normalized growth: 1
Locus YJL095W, strain BCK1, stronger effect = lower value
  normalized growth: 0.318 (active)
Locus YJL128C, strain PBS2, stronger effect = lower value
  normalized growth: 0.938
Locus YJL157C, strain FAR1, stronger effect = lower value
  normalized growth: 0.372 (active)
Locus YJR016C, strain ILV3, stronger effect = lower value
  normalized growth: 0.95
Locus YJR066W, strain TOR1 (second series), stronger effect = lower value
  normalized growth: 0.197 (active)
Locus YJR066W, strain TOR1, stronger effect = lower value
  normalized growth: 0.212 (active)
Locus YKL067W, strain YNK1, stronger effect = lower value
  normalized growth: 0.435 (active)
Locus YKL101W, strain HSL1, stronger effect = lower value
  normalized growth: 0.451 (active)
Locus YKL193C, strain SDS22, stronger effect = lower value
  normalized growth: 0.98
Locus YLR113W, strain HOG1, stronger effect = lower value
  normalized growth: 0.574 (active)
Locus YLR133W, strain CKI1, stronger effect = lower value
  normalized growth: 0.18 (active)
Locus YLR403W, strain SFP1, stronger effect = lower value
  normalized growth: 0.129 (active)
Locus YML070W, strain DAK1, stronger effect = lower value
  normalized growth: 0.471 (active)
Locus YMR001C, strain CDC5, stronger effect = lower value
  normalized growth: 0.998
Locus YMR205C, strain PFK2 (second series), stronger effect = lower value
  normalized growth: 0.47 (active)
Locus YNL006W, strain LST8, stronger effect = lower value
  normalized growth: 0.507 (active)
Locus YNL020C, strain ARK1, stronger effect = lower value
  normalized growth: 0.338 (active)
Locus YNL161W, strain CBK1, stronger effect = lower value
  normalized growth: 0.987
Locus YNL183C, strain NPR1, stronger effect = lower value
  normalized growth: 0.175 (active)
Locus YNL207W, strain RIO2, stronger effect = lower value
  normalized growth: 0.995
Locus YNL222W, strain SSU72, stronger effect = lower value
  normalized growth: 0.993
Locus YNL307C, strain MCK1 (second series), stronger effect = lower value
  normalized growth: 0.464 (active)
Locus YOL078W, strain AVO1, stronger effect = lower value
  normalized growth: 1
Locus YOL136C, strain PFK27, stronger effect = lower value
  normalized growth: 0.378 (active)
Locus YOR061W, strain CKA2, stronger effect = lower value
  normalized growth: 0.334 (active)
Locus YOR231W, strain MKK1, stronger effect = lower value
  normalized growth: 0.756
Locus YOR329C, strain SCD5, stronger effect = lower value
  normalized growth: 1
Locus YPL031C, strain PHO85, stronger effect = lower value
  normalized growth: 0.169 (active)
Locus YPL153C, strain RAD53, stronger effect = lower value
  normalized growth: 0.487 (active)
Locus YPL204W, strain HRR25, stronger effect = lower value
  normalized growth: 0.464 (active)
Locus YPL209C, strain IPL1, stronger effect = lower value
  normalized growth: 0.979
Locus YPL256C, strain CLN2, stronger effect = lower value
  normalized growth: 0.337 (active)
Locus YPR111W, strain DBF20, stronger effect = lower value
  normalized growth: 0.906
Strain NNK1, stronger effect = lower value
  normalized growth: 0.995
Strain TSCII, stronger effect = lower value
  normalized growth: 0.998

## FC(F)(F)c1cnc(N2CCN(C(=S)Nc3ccccc3)CC2)c(Cl)c1
Locus YAL013W, strain DEP1, stronger effect = lower value
  normalized growth: 0.989
Locus YBR229C, strain ROT2, stronger effect = lower value
  normalized growth: 1.01
Locus YCL061C, strain MRC1, stronger effect = lower value
  normalized growth: 1
Locus YDL101C, strain DUN1, stronger effect = lower value
  normalized growth: 0.999
Locus YDL134C, strain PPH21, stronger effect = lower value
  normalized growth: 1.01
Locus YDR150W, strain NUM1, stronger effect = lower value
  normalized growth: 0.963
Locus YEL061C, strain CIN8, stronger effect = lower value
  normalized growth: 0.985
Locus YGR078C, strain PAC10, stronger effect = lower value
  normalized growth: 0.993
[1]
  normalized growth: 1.05
Locus YHR087W, strain rtc3, stronger effect = lower value
  normalized growth: 1.03
Locus YJR043C, strain POL32, stronger effect = lower value
  normalized growth: 0.986
Locus YJR075W, strain HOC1, stronger effect = lower value
  normalized growth: 1.02
Locus YKL190W, strain CNB1, stronger effect = lower value
  normalized growth: 1.01
Locus YLR039C, strain RIC1, stronger effect = lower value
  normalized growth: 0.984
Locus YLR058C, strain SHM2 (second series), stronger effect = lower value
  normalized growth: 1.02
Locus YLR085C, strain ARP6, stronger effect = lower value
  normalized growth: 1.03
Locus YLR262C, strain YPT6, stronger effect = lower value
  normalized growth: 1.02
Locus YML094W, strain GIM5, stronger effect = lower value
  normalized growth: 0.952
Locus YMR219W, strain ESC1, stronger effect = lower value
  normalized growth: 1.02
Locus YMR263W, strain SAP30, stronger effect = lower value
  normalized growth: 0.982
Locus YMR307W, strain GAS1, stronger effect = lower value
  normalized growth: 1
Locus YNL128W, strain TEP1, stronger effect = lower value
  normalized growth: 1.01
Locus YNL153C, strain GIM3, stronger effect = lower value
  normalized growth: 0.972
Locus YNL298W, strain CLA4 (second series), stronger effect = lower value
  normalized growth: 0.976
Locus YNL322C, strain KRE1, stronger effect = lower value
  normalized growth: 1.01
Locus YNR030W, strain Alg12, stronger effect = lower value
  normalized growth: 1
Locus YOL006C, strain TOP1, stronger effect = lower value
  normalized growth: 0.894
Locus YPL055C, strain LGE1, stronger effect = lower value
  normalized growth: 0.938
Locus YPL241C, strain CIN2, stronger effect = lower value
  normalized growth: 0.955
Locus YPR135W, strain CTF4, stronger effect = lower value
  normalized growth: 0.981
